This passage reports binding signal results from paper PMC10812921, “Transcriptional Coactivator BOB1 (OBF1, OCA-B) Modulates the Specificity of DNA Recognition by the POU-Domain Factors OCT1 and OCT2 in a Monomeric Configuration”.

Experiment [1] deals with POU1 (OCT1 POU domain) (human, UniProt P14859 260-458). Kind of experiment: EMSA-SELEX-seq; no BOB1; 20 mM Tris-HCl pH 7.6, 140 mM NaCl, 10% glycerol, 0.5 mM EDTA, 0.05% Triton X-100, 0.1 mg/mL BSA, 0.1 mg/mL poly(dI-dC), 5 mM DTT, room temperature, 20 min; high values mean tight binding. The settings on record: protein: recombinant; dsDNA, one strand shown. The gist of the method:
(§1)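 After expression in E. coli BL21, tagged POU-domain proteins were purified under denaturing conditions and then renatured. Each binding reaction held 30 ng protein and 300 ng of a PCR-amplified double-stranded random 35-nt library in 20 μL Tris–HCl pH 7.6 binding buffer, with or without 28 ng coactivator protein, for 20 min at RT. Bands holding complexes were cut from native 6% PAGE, eluted and PCR-amplified across four rounds, and the output was Illumina-sequenced. The value given for binding preference is the share, in percent, of sequenced 8-mers fitting a motif pattern.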

For experiment [2], the target named is T1, POU2 (OCT2 POU domain) (human, UniProt P09086 175-386).
T1 sequence: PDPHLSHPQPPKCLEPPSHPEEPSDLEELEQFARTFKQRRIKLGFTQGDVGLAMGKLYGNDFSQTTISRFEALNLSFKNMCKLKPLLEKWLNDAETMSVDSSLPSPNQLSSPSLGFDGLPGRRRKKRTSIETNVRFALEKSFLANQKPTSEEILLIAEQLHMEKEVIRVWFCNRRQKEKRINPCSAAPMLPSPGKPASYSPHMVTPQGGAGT
Described as above. The conditions noted are these: protein: recombinant; dsDNA, one strand shown. A digest of the protocol:
as §1

Experiment [3] concerns the target POU1 (OCT1 POU domain);BOB1 (OBF1, OCA-B) (human;human, UniProt P14859;Q16633 260-458;1-256, |). Put plainly: EMSA-SELEX-seq; with BOB1 (ternary complex band); 20 mM Tris-HCl pH 7.6, 140 mM NaCl, 10% glycerol, 0.5 mM EDTA, 0.05% Triton X-100, 0.1 mg/mL BSA, 0.1 mg/mL poly(dI-dC), 5 mM DTT, room temperature, 20 min; high values mean tight binding. The settings on record: protein: recombinant;recombinant; copies: 1;1; dsDNA, one strand shown. The gist of the method:
as §1

Experiment [4] deals with T2, POU2 (OCT2 POU domain);BOB1 (OBF1, OCA-B) (human;human, UniProt P09086;Q16633 175-386;1-256, |).
T2 sequence 1: T1 sequence
T2 sequence 2: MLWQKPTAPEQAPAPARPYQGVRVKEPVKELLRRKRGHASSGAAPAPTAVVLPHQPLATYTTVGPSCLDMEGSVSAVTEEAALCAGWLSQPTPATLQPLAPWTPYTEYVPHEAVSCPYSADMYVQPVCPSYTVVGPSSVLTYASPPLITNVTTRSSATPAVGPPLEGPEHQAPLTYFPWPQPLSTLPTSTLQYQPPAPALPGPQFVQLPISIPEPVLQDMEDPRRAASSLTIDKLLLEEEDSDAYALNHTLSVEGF
The description is as above. The conditions noted are these: protein: recombinant;recombinant; copies: 1;1; dsDNA, one strand shown. A digest of the protocol: as §1

POU1 (OCT1 POU domain), sequence (P14859 260-458): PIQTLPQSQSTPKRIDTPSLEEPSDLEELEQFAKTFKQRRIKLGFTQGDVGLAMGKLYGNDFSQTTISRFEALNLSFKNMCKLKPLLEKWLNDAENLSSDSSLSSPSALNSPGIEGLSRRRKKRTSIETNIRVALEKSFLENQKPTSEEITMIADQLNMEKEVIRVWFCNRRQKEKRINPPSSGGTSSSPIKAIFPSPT

Take ACTTGAAT: the binding signal in experiment [1] was 0.0828 % of ANNNNAAN 8-mers; in experiment [2], 0.0961 % of ANNNNAAN 8-mers; in experiment [3] it was 0.0613 % of ANNNNAAN 8-mers; in experiment [4] it was 0.071 % of ANNNNAAN 8-mers.
Taken in the same sequence, the figures for AAGTTAAT were 0.165 % of ANNNNAAN 8-mers, 0.178 % of ANNNNAAN 8-mers, 0.102 % of ANNNNAAN 8-mers and 0.102 % of ANNNNAAN 8-mers.
Take ACGTGAAC: the binding signal was 0.0153 % of ANNNNAAN 8-mers in experiment [1], 0.0247 % of ANNNNAAN 8-mers in experiment [2], 0.0215 % of ANNNNAAN 8-mers in experiment [3] and 0.0206 % of ANNNNAAN 8-mers in experiment [4].
Consider AAACAAAC, for which the binding signal in experiment [1] is 0.066 % of ANNNNAAN 8-mers; in experiment [2] it was 0.0506 % of ANNNNAAN 8-mers; in experiment [3], 0.109 % of ANNNNAAN 8-mers; in experiment [4] it was 0.0512 % of ANNNNAAN 8-mers.
In the same order, the values of AGCTTAAG are 0.029 % of ANNNNAAN 8-mers, 0.0391 % of ANNNNAAN 8-mers, 0.0379 % of ANNNNAAN 8-mers and 0.0355 % of ANNNNAAN 8-mers.
Taken in the same sequence, the figures for ATTTAAAC were 0.137 % of ANNNNAAN 8-mers, 0.161 % of ANNNNAAN 8-mers, 0.117 % of ANNNNAAN 8-mers and 0.109 % of ANNNNAAN 8-mers.
In the same order, the values of ATCGCAAA are 0.0515 % of ANNNNAAN 8-mers, 0.0478 % of ANNNNAAN 8-mers, 0.0816 % of ANNNNAAN 8-mers and 0.0413 % of ANNNNAAN 8-mers.
Regarding AGTGTAAA, the binding signal in experiment [1] was 0.0576 % of ANNNNAAN 8-mers; in experiment [2], 0.0667 % of ANNNNAAN 8-mers; in experiment [3], 0.0687 % of ANNNNAAN 8-mers; in experiment [4], 0.052 % of ANNNNAAN 8-mers.
In the case of ATCTGAAC, the binding signal in experiment [1] was 0.0275 % of ANNNNAAN 8-mers; in experiment [2], 0.0265 % of ANNNNAAN 8-mers; in experiment [3] it was 0.0258 % of ANNNNAAN 8-mers; in experiment [4] it was 0.0429 % of ANNNNAAN 8-mers.
In the same order, the values of AATAGAAT are 0.113 % of ANNNNAAN 8-mers, 0.136 % of ANNNNAAN 8-mers, 0.0921 % of ANNNNAAN 8-mers and 0.121 % of ANNNNAAN 8-mers.
As for AATTGAAC, the binding signal was 0.0492 % of ANNNNAAN 8-mers in experiment [1], 0.0575 % of ANNNNAAN 8-mers in experiment [2], 0.0386 % of ANNNNAAN 8-mers in experiment [3] and 0.052 % of ANNNNAAN 8-mers in experiment [4].
Taken in the same sequence, the figures for ACCGTAAC were 0.0118 % of ANNNNAAN 8-mers, 0.019 % of ANNNNAAN 8-mers, 0.018 % of ANNNNAAN 8-mers and 0.0272 % of ANNNNAAN 8-mers.
Taken in the same sequence, the figures for ATTCGAAC were 0.0351 % of ANNNNAAN 8-mers, 0.046 % of ANNNNAAN 8-mers, 0.0324 % of ANNNNAAN 8-mers and 0.0396 % of ANNNNAAN 8-mers.
Regarding AACCGAAT, the binding signal was 0.0412 % of ANNNNAAN 8-mers in experiment [1], 0.0363 % of ANNNNAAN 8-mers in experiment [2], 0.0324 % of ANNNNAAN 8-mers in experiment [3] and 0.0487 % of ANNNNAAN 8-mers in experiment [4].
Taken in the same sequence, the figures for ATCACAAC were 0.0194 % of ANNNNAAN 8-mers, 0.0242 % of ANNNNAAN 8-mers, 0.0222 % of ANNNNAAN 8-mers and 0.0165 % of ANNNNAAN 8-mers.
In the same order, the values of AACTAAAG are 0.024 % of ANNNNAAN 8-mers, 0.0311 % of ANNNNAAN 8-mers, 0.0293 % of ANNNNAAN 8-mers and 0.0355 % of ANNNNAAN 8-mers.
In the same order, the values of AGTTCAAT are 0.0446 % of ANNNNAAN 8-mers, 0.0432 % of ANNNNAAN 8-mers, 0.046 % of ANNNNAAN 8-mers and 0.0421 % of ANNNNAAN 8-mers.
As to ACCTGAAG, the binding signal in experiment [1] was 0.0137 % of ANNNNAAN 8-mers; in experiment [2], 0.0161 % of ANNNNAAN 8-mers; in experiment [3], 0.0164 % of ANNNNAAN 8-mers; in experiment [4] it was 0.0206 % of ANNNNAAN 8-mers.
Consider ATGGTAAT, for which the binding signal was 1.27 % of ANNNNAAN 8-mers in experiment [1], 1.28 % of ANNNNAAN 8-mers in experiment [2], 0.202 % of ANNNNAAN 8-mers in experiment [3] and 0.219 % of ANNNNAAN 8-mers in experiment [4].
In the same order, the values of AAACAAAT are 0.352 % of ANNNNAAN 8-mers, 0.266 % of ANNNNAAN 8-mers, 0.761 % of ANNNNAAN 8-mers and 0.669 % of ANNNNAAN 8-mers.
With ATGAGAAT, the binding signal in experiment [1] was 0.101 % of ANNNNAAN 8-mers; in experiment [2], 0.134 % of ANNNNAAN 8-mers; in experiment [3] it was 0.0784 % of ANNNNAAN 8-mers; in experiment [4] it was 0.106 % of ANNNNAAN 8-mers.
With AATCGAAT, the binding signal was 0.087 % of ANNNNAAN 8-mers in experiment [1], 0.0926 % of ANNNNAAN 8-mers in experiment [2], 0.078 % of ANNNNAAN 8-mers in experiment [3] and 0.0916 % of ANNNNAAN 8-mers in experiment [4].
Taken in the same sequence, the figures for ATTGGAAA were 0.0927 % of ANNNNAAN 8-mers, 0.0794 % of ANNNNAAN 8-mers, 0.11 % of ANNNNAAN 8-mers and 0.0735 % of ANNNNAAN 8-mers.
Taken in the same sequence, the figures for AAGCAAAC were 0.0606 % of ANNNNAAN 8-mers, 0.0386 % of ANNNNAAN 8-mers, 0.0878 % of ANNNNAAN 8-mers and 0.057 % of ANNNNAAN 8-mers.
On to AACTTAAC, for which the binding signal is 0.0294 % of ANNNNAAN 8-mers in experiment [1], 0.0288 % of ANNNNAAN 8-mers in experiment [2], 0.0234 % of ANNNNAAN 8-mers in experiment [3] and 0.0248 % of ANNNNAAN 8-mers in experiment [4].
In the same order, the values of ACGTCAAC are 0.013 % of ANNNNAAN 8-mers, 0.0173 % of ANNNNAAN 8-mers, 0.0187 % of ANNNNAAN 8-mers and 0.0165 % of ANNNNAAN 8-mers.
In the same order, the values of AAGGGAAG are 0.05 % of ANNNNAAN 8-mers, 0.0541 % of ANNNNAAN 8-mers, 0.0511 % of ANNNNAAN 8-mers and 0.0388 % of ANNNNAAN 8-mers.
In the same order, the values of ACATGAAC are 0.0244 % of ANNNNAAN 8-mers, 0.0334 % of ANNNNAAN 8-mers, 0.0304 % of ANNNNAAN 8-mers and 0.019 % of ANNNNAAN 8-mers.
